# From PubChem BioAssay AID504652 (National Center for Advancing Translational Sciences (NCATS), 2011)
# The whole screen tested about 360,000 compounds, of which about 11,000 (3.1%) were called active. Cut-off read from the data, not from the text of the source: active = activity change below about -30%; inactive = the rest. For the sample, actives were picked, then their nearest neighbours and some compounds at random.
# Biological target: D(1A) dopamine receptor (Homo sapiens) (UniProt P21728)
# Sequence (P21728 whole entry, looked up): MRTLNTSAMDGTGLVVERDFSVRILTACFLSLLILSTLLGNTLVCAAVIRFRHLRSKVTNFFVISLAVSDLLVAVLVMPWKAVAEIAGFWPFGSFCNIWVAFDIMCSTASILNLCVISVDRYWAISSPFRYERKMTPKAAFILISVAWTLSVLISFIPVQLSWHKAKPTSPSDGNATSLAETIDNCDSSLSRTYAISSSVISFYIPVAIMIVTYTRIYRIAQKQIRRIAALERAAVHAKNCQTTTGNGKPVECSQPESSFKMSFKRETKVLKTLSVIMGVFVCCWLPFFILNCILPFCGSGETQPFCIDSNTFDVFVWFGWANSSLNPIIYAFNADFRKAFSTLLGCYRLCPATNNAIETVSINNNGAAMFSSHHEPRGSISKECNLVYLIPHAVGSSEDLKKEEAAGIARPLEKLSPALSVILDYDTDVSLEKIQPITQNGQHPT
# Test: Antagonist of Human D 1 Dopamine Receptor: qHTS
# Conditions: HEK293 TREx D1 cells, calcium flux, dopamine EC80; at 10 µM; hits give low values
# In short: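 Kinetic fluorescence of a calcium dye serves as the read-out. D1-expressing Hek293 Trex cells, induced overnight at 30 C, are exposed to compound for 180 s before an EC80 dopamine addition, then read 180 s further.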
# % is set by controls: 0 for no effect and ±100 for the full control effect.
row,Compound,"activity change, negative = inhibition"
1,CCS(=O)(=O)c1nc(S(=O)(=O)c2ccc(C)cc2)c(NCc2ccc(Cl)cc2)s1,-4.62% (inactive)
2,Cc1ccc2c(c1)N(CC(=O)NCC1CCCO1)C(=O)CO2 (stereo not given),-13.8% (inactive)
3,NS(=O)(=O)c1ccc(NC(=O)COc2ccc(S(=O)(=O)NC3CCCCC3)cc2)cc1,9.54% (inactive)
4,O=C(O)[C@@H]1CCCN1c1ncnc2sc3c(c12)CCC3,-59.2% (active)
5,CCCn1c2ccccc2c2cnn(CC(=O)NCC3CCN(Cc4ccc(C)cc4)CC3)c(=O)c21,-18.2% (inactive)
6,CCN(CC)C(=O)CSc1nnc(-c2ccc(S(=O)(=O)NCc3ccccc3Cl)cc2)o1,-32.6% (active)
7,COc1ccccc1CSc1ncc(-c2ccc([N+](=O)[O-])cc2)[nH]1,-37.4% (active)
8,CCOc1cc2[nH]c(=O)n(Cc3ccc(C(=O)NCCN(CC)CC)cc3)c(=O)c2cc1OCC,5.18% (inactive)
9,O=C(CCN1C(=O)c2ccccc2C1=O)NNC(=O)c1ccc(Cl)cc1Cl,-4.44% (inactive)
10,CN1CCN(c2ccc(S(=O)(=O)Nc3ccccc3)cc2[N+](=O)[O-])CC1,-46.5% (active)
11,COc1ccc(CNC(=O)C2CCN(S(C)(=O)=O)CC2)cc1,-17.7% (inactive)
12,Nc1ncc(S(=O)(=O)Nc2ccc(OC(F)(F)F)cc2)cn1,18% (inactive)
13,COC(=O)c1sccc1NS(=O)(=O)c1ccc(F)cc1F,-12% (inactive)
14,N#Cc1ccc(-c2cccs2)nc1SCc1ccc(Br)cc1,-3.69% (inactive)
15,COc1ccc(C(=O)Nc2ccnn2C2CCN(Cc3ccncc3)CC2)cc1,-37.3% (active)
16,CCOC(=O)COc1nc(C)cc(C(F)(F)F)c1C#N,-9.55% (inactive)
17,O=C(CSc1n[nH]c(-c2cccnc2)n1)Nc1ccc(Cl)cc1,24.7% (inactive)
18,O=[N+]([O-])c1cc(S(=O)(=O)CCCN2CCOCC2)ccc1F,-12.6% (inactive)
19,CCCCCCCCCCCC(=O)O,-4.71% (inactive)
20,Cc1nc2nc(SCC(=O)N(Cc3ccccc3)C(C)C)nn2c(C)c1Cc1ccccc1Cl,-7.72% (inactive)
21,N#CC1(NC(=O)COC(=O)CCN=C2NS(=O)(=O)c3ccccc32)CCCCC1,-2.93% (inactive)
22,COc1cccc(Cn2c(CNS(=O)(=O)c3ccc(Cl)s3)nc3cccnc32)c1,25.3% (inactive)
23,COc1cccc(CNC(=O)Cc2csc3nc(-c4ccccc4)cn23)c1,8.74% (inactive)
24,N#C/C(=C\N1CCOCC1)S(=O)(=O)c1ccc(Cl)cc1,-41.8% (active)
25,CCc1ccccc1NC(=O)N1CCC2(CC1)Oc1ccccc1C(=O)N2Cc1ccccc1F,-12.2% (inactive)
26,CC(C)N(Cc1nnc(-c2ccc(Cl)cc2)o1)C(=O)C1=COCCO1,2.43% (inactive)
27,CCCC(=O)Nc1cc(OCC)c(NC(=O)NC2CCCCC2)cc1OCC,-5.85% (inactive)
28,O=C(Nc1ccc(Br)cc1)c1ccc(Br)c(S(=O)(=O)NCc2ccccc2)c1,-21.6% (inactive)

row,Compound,"activity change, negative = inhibition"
1,Cc1cc(C)cc(NC(c2nnc(-c3cccc(F)c3)o2)c2ccc(F)cc2Cl)c1 (stereo not given),12.4% (inactive)
2,COc1cccc(NC(=S)N(Cc2ccc(C)cc2)Cc2ccccn2)c1,-4.38% (inactive)
3,Cc1cc(/C=C2\SC(=Nc3ccc(N4CCOCC4)cc3)N(C)C2=O)c(C)n1-c1cccnc1,-38% (active)
4,CCc1ccc(C2CC(=O)c3c([nH]c(C(=O)OCc4ccc(C)cc4)c3C)C2)cc1 (stereo not given),-10.1% (inactive)
5,COc1cccc(C(c2c(O)cc(C)n(Cc3ccco3)c2=O)N2CCN(c3ccccc3)CC2)c1 (stereo not given),4.67% (inactive)
6,CCOc1ccc(Nc2oc(/C=C/c3ccc(F)cc3)nc2C#N)cc1,-2.32% (inactive)
7,COc1ccc(NC(=O)NC(C)c2c(-n3cccc3)sc(C)c2C)cc1OC (stereo not given),-6.54% (inactive)
8,CCCCOC(=O)CSc1ncnc2sc3c(c12)CCC(C)C3 (stereo not given),-2.54% (inactive)
9,COc1ccc(C(=O)NCCNc2ccc([N+](=O)[O-])cn2)cc1,-8.65% (inactive)
10,CCOC(=O)c1ccc(NC(=O)CC2C(=O)N(c3ccccc3)C(=O)N2Cc2cccs2)cc1 (stereo not given),-10.5% (inactive)
11,CCOc1ccc(S(=O)(=O)c2cn(Cc3ccc(OC)cc3)c3ccc(F)cc3c2=O)cc1,-3.59% (inactive)
12,CCOc1cc(/C=C(\C#N)C(=O)Nc2ccccc2C)ccc1OCc1cc(=O)n2nc(CC)sc2n1,4.8% (inactive)
13,COc1cccc(CNS(=O)(=O)c2ccc3c(c2)CC(C)N3C(C)=O)c1 (stereo not given),-35% (active)
14,CC(C)(C)N(Cc1ccccc1)C(=O)c1ccncc1,1.43% (inactive)
15,Cc1cccc(NC(=O)C2CCN(S(=O)(=O)c3c(C)noc3/C=C/c3ccco3)CC2)c1,-5.72% (inactive)
16,c1ccc(C2CNCc3c2ccc2ccccc32)cc1 (stereo not given),-39.2% (active)
17,NC(=O)C1CCN(C(=O)c2cccc(NC(=O)c3nsc4ccccc34)c2)CC1,7.53% (inactive)
18,O=C(Nc1ccc2nc(SCC(=O)N3CCCc4ccccc43)sc2c1)c1ccc(F)cc1,-9.64% (inactive)
19,Cc1ccc(S(=O)(=O)NCc2nc3ccccc3c(=O)n2N)cc1,-32.4% (active)
20,CCOc1ccc(N(C)S(=O)(=O)c2cc(-c3cnc(C)o3)ccc2OC)cc1,-5.97% (inactive)
21,COc1ccc(S(=O)(=O)N2CCCC2)c(C)c1C,-24.6% (inactive)
22,O=C(COC(=O)[C@H](Cc1ccccc1)NC(=O)c1cccs1)Nc1cc(F)ccc1F,-9.37% (inactive)
23,Cc1ccc(NC(=O)CSc2nc3c([nH]c4ccccc43)c(=O)n2-c2ccccc2)cc1Cl,-8.44% (inactive)
24,Cc1cc(C)n(Cc2cnc(N3CCOCC3)s2)n1,-31% (active)
25,Cc1ccc2[nH]cc(CCNC(=O)c3ccc([N+](=O)[O-])cc3)c2c1,-29.3% (inactive)
26,COc1ccc(CCNC(=O)CCc2c(C)nc3c(c(C)nn3-c3ccc(C)c(C)c3)c2C)c(OC)c1OC,-6.08% (inactive)
27,O=C(CSc1n[nH]c(-c2ccccc2)n1)N1CCCCC1,-15.7% (inactive)
